# SUMO HTRF inh: inhibitors of human SUMOylation (UBC9); inhibition, % at 35 µM; AID 2006; HTRF SUMOylation assay, SAE1/SAE2 + UBC9, in vitro; actives 0.36% (n = 290,000); P63279; in the data active = inhibition above about 50%, passing the limit was not always enough; inconclusive = no clear call, values can overlap the other calls
# Target sequence (P63279 whole entry, looked up): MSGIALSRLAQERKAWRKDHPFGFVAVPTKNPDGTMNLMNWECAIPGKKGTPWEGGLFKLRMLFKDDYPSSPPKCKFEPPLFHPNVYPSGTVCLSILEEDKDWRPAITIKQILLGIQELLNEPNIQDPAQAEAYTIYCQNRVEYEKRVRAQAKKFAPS
# p97 ATPase inh: inhibitors of human p97 ATPase; recombinant p97 ATPase, Kinase-Glo ATP luminescence, 3 h; AID 1481; actives 0.42% (n = 220,000); inhibition, % at 8 µM; in the data active = inhibition above about 15%;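 note: 0% = DMSO vehicle and 100% = wells lacking enzyme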
# HDAC3 inh: human HDAC3 inhibition. O15379. recombinant HDAC3, fluorogenic peptide/trypsin coupled, fluorescence. inhibition, % at 8.3 µM. actives 0.15% (n = 320,000). AID 2718; in the data active = inhibition above about 26%, passing the limit was not always enough; inconclusive = no clear call, values can overlap the other calls
# Target sequence (O15379 whole entry, looked up): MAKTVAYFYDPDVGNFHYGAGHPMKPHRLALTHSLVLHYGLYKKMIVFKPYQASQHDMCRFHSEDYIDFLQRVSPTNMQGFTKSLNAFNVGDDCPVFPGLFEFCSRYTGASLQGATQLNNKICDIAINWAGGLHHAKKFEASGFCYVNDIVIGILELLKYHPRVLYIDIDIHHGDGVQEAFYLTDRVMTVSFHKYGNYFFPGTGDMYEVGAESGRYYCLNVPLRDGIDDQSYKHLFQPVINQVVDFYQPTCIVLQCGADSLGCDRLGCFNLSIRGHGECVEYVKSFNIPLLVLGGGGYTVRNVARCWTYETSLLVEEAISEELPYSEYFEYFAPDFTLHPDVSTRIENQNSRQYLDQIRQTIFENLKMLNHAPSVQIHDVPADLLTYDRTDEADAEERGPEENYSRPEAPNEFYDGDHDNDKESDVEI
# PHOSPHO1 block: blocks human PHOSPHO1 phosphatase activity | recombinant PHOSPHO1, absorbance phosphatase assay | actives 1.1% (n = 290,000) | inhibition, % at 13.3 µM | AID 1565 | Q8TCT1; in the data active = inhibition above about 60%
# G6PDH CS: counter-screen for G6PDH assay hits: L. mesenteroides G6PDH inhibition; actives 0.12% (n = 200,000); inhibition, % at 5 µM; Purified L. mesenteroides G6PDH, diaphorase/resazurin coupled fluorescence, 45 min; in the data active = inhibition above about 50%
# PfM18AAP inh-1: PfM18AAP enzyme inhibition; actives 1.2% (n = 290,000); recombinant PfM18AAP, H-Glu-NHMec fluorogenic cleavage; inhibition, % at 7.35 µM;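 active = inhibition above the campaign mean inhibition over all tested compounds plus 3 SD, cut at about 28% in these data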;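 note: 0% = plate median of test compound wells and 100% = 2 mM ZnCl2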
# PfM18AAP inh-2: PfM18AAP inhibition, confirmation; shares compounds with PfM18AAP inh-1; actives 28% (n = 2,400); recombinant PfM18AAP, H-Glu-NHMec fluorogenic cleavage; inhibition, % at 7.35 µM;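 active = mean inhibition over replicate wells above the hit cutoff set for the earlier primary screen, cut at about 29% in these data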;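 note: 0% = median of test compound wells and 100% = 2 mM ZnCl2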
# CTSL1 counter: Cathepsin L (human) inhibition, confirmation. shares compounds with PfM18AAP inh-1. 2,400 tested, under 10 active. purified cathepsin L1, Z-Leu-Arg-MCA fluorescence. inhibition, % at 5.96 µM. AID 2178;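 active = average inhibition across replicates above the hit cutoff set in the earlier primary screen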;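 note: 0% = median of test compound wells and 100% = Z-Phe-Ala-diazomethylketone 1 µM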
# * hit, by the source's call; ? = inconclusive; / = no result shown. Rows were chosen to be rich in hits. Some 2.5% of all compounds tested hit in one or more screens of this group.
SMILES,SUMO HTRF inh,p97 ATPase inh,HDAC3 inh,PHOSPHO1 block,G6PDH CS,PfM18AAP inh-1,PfM18AAP inh-2,CTSL1 counter
CCCN(CC(=O)Nc1ccccc1OC)Cc1c(O)ccc2ccccc12,-7,/,-5,27,/,3,/,/
CCNC(=O)c1cccc(NC(=O)CC2SC(N3CCCCC3)=NC2=O)c1 (centres undefined),/,/,-10,/,/,/,/,/
O=C(O)CCC(=O)c1ccc2c(c1)OCCO2,1,-12,2,-4,7,-5,/,/
O=C1Nc2ccc(F)cc2C12OCCO2,-13,/,?,23,/,0,/,/
Cc1nnc(SCC(=O)NCc2ccc3c(c2)OCO3)n1C,10,-1,3,21,-7,-6,/,/
Nc1c(S(=O)(=O)c2cccc(Cl)c2)c2nc3ccccc3nc2n1/N=C/c1ccc(O)c(O)c1,21,8,8,4,-3,44*,12,-4
COc1cc(CNc2ccc(CNc3ncn[nH]3)cc2)cc(Cl)c1OCc1ccccc1,-2,-1,-4,-9,-22,34*,-41,1
Cc1ccc2nc3c(cc(C(=O)NCc4ccco4)c(=N)n3C3CCCC3)c(=O)n2c1,19,/,-44,35,/,38*,-30,3
O=C1C=C(Nc2cccc(O)c2)CC(c2ccco2)C1 (centres undefined),0,5,4,5,5,44*,-34,2
O=C(CSc1ncn[nH]1)N1CCCCC1,-6,3,/,43,/,45*,-11,5
Clc1ccc(-c2ccc(-c3nn4c(-c5ccco5)nnc4s3)o2)cc1,/,6,-7,/,/,5,/,/
COc1ccccc1NC(=O)NNC(=O)CCc1ccccc1,0,/,6,21,/,5,/,/
CCCCOP(=O)(c1ccc(N(C)C)cc1)C(O)c1ccc(N(C)C)cc1 (centres undefined),15,/,2,24,/,34*,-59,5
Cn1cc(P(=O)(N2CCOCC2)N2CCOCC2)cc1P(=S)(N1CCOCC1)N1CCOCC1,27,-8,-1,-89,9,37*,-18,7
COc1ccc2c(c1OC)C(=O)OC2C1c2c(cc3c(c2OC)OCO3)CCN1C (centres undefined),27,2,-1,6,8,-4,/,/
Nn1cnnc1N/N=C/c1cccc(Cl)c1Cl,-10,/,3,37,/,52*,-46,4
CC(=O)NNC(=S)NC(=O)c1ccc(C)cc1,3,0,2,20,4,21,/,/
Cn1ncc2c(NNC(=O)c3ccc(Cl)cc3Cl)ncnc21,-22,1,0,0,8,41*,-2,0
CN(Cc1ccccn1)C(=O)C1CCC(=O)N(CCc2ccc(Cl)cc2)C1 (centres undefined),/,/,-4,41,/,-4,/,/
BrC(=C\c1ccccc1)/C=N/Nc1ccc2nncn2n1,23,5,2,23,/,32*,-17,-1
Oc1c(Br)cc(/C=N/Nc2nncc3ccccc23)cc1Br,18,/,4,23,/,33*,10,4
O=C(NNc1cccc(Cl)n1)Nc1ccc(Cl)cc1,-15,1,4,12,13,56*,36*,-2
COc1ccc(/C=C(\C#N)C(=O)C(C)(C)n2cncn2)cc1,2,1,1,8,22,59*,-8,-2
CCOc1ccc(C(=O)N[C@H](C(=O)Nc2ccc(S(=O)(=O)Nc3nccs3)cc2)C(C)C)cc1,/,/,-10,/,/,/,/,/
O=C(NNC(=O)c1ccc[nH]1)Nc1cc(Cl)cc(Cl)c1,-9,7,-8,13,/,50*,29*,-3
SMILES,SUMO HTRF inh,p97 ATPase inh,HDAC3 inh,PHOSPHO1 block,G6PDH CS,PfM18AAP inh-1,PfM18AAP inh-2,CTSL1 counter
COc1ccc(C(=S)N2CCCCCC2)cc1,-4,2,6,-16,7,4,/,/
OCCn1c(-c2ccc3c(c2)OCO3)csc1=Nc1ccccc1,10,5,10,30,-22,37*,-52,3
CC(=O)NC1=C(N(C)C2CCS(=O)(=O)C2)C(=O)c2ccccc2C1=O (centres undefined),14,-1,-1,-9,47,9,/,/
COc1ccc(C(=O)N2CCc3[nH]nc(-c4ccccc4)c3C2)cc1,3,/,-1,6,/,7,/,/
Nc1nc(-c2cccs2)c(CC(=O)O)s1,28,2,-1,40,9,10,/,/
O=C(CN1C(=O)C2CC=CCC2C1=O)Nc1ccc(S(=O)(=O)Nc2nccs2)cc1 (centres undefined),24,0,-6,33,/,0,/,/
CCCC(C)c1nnc(NC(=O)C2CC(=O)N(CCc3ccc(F)cc3)C2)s1 (centres undefined),6,/,11,15,/,41*,-9,0
CC(=O)Nc1cccc(NC(=O)Nc2cccc(Cl)c2C)c1,8,5,-4,41,11,-1,/,/
COc1ccc(NC(C)=O)cc1S(=O)(=O)NC1CCSc2ccccc21 (centres undefined),8,/,3,36,/,-2,/,/
CC(=O)Nc1ccc(-n2c(C)ccc2-c2ccccc2)cc1,19,/,5,33,/,-9,/,/
CC(C)c1nnc(NC(=O)CSc2ncn[nH]2)s1,-1,1,9,21,3,42*,52*,4
CN1C(=O)c2ccc(C(=O)NC3CCCCC3)cc2C1=O,15,-1,3,-24,27,-7,/,/
O=C(NNc1ccc([N+](=O)[O-])cc1)C1CC1c1ccccc1 (centres undefined),10,5,11,4,-5,43*,15,3
N#CC1=C(N)SC(N)=C(C#N)C1C1CC=CCC1 (centres undefined),22,4,-2,-34,6,36*,-11,-3
CC(C)(C)C1CCC(=NNC(=O)c2ccco2)CC1 (centres undefined),6,/,-2,32,/,-27,/,/
CO/N=C/CC(=O)c1ccc([N+](=O)[O-])c(CS(=O)(=O)c2ccc(Cl)cc2)c1,12,/,-3,/,/,5,/,/
Cc1cncn1CCc1nc2c3ccccc3nc(=S)n2[nH]1,/,1,/,/,/,6,/,/
CCOC(=O)c1c(C)n(C)c2cc(Br)c(O)c(O)c12,0,2,2,40,/,51*,53*,-5
CCN1/C(=C/C=C/C=C/C=C/c2sc3ccccc3[n+]2CC)Sc2ccccc21,-12,/,6,16,/,40*,-2,3
COc1cc(/C=N\NC(=O)CNC(=O)C2COc3ccccc3O2)ccc1O (centres undefined),-7,5,5,11,-11,1,/,/
CCOC(=O)/C(=C\C=C1/Sc2ccccc2N1CC)C(C)=O,-9,1,?,-15,-17,45*,-20,8
COc1ccccc1/C=C/C(=O)OC(C)CN1CCOCC1 (centres undefined),-7,1,1,15,-4,51*,-39,4
CC/C(=C/c1sc2ccccc2[n+]1CC)SC,-11,-4,0,-27,-10,46*,-32,5
O=C(Nc1nnc(SCC(=O)N2CCCCC2)s1)c1ccccc1F,5,/,5,22,/,-6,/,/
Cc1oc2cc(O)ccc2c(=O)c1Oc1ccc(F)cc1,34,/,-14,23,/,-1,/,/
